Screens: PubChem BioAssay, Corson Lab, School of Medicine, Indiana University
Only a selection was taken, and hits are over-represented in it overall.
FECH block: inhibitors of human ferrochelatase, primary screen, biochemical, purified FECH, Ni-mesoporphyrin absorbance; Ni-mesoporphyrin absorbance 550 nm; 3.3% of 20,000 active; Ferrochelatase, mitochondrial (Homo sapiens), P22830; AID 1671448, 2021; calls only at 10 µM (by protocol);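 active means enzyme reaction rate more than 3 SD below the solvent-only control wells on the same plate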;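 further: lower slope than DMSO wells means FECH inhibition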
Target sequence (P22830 whole entry, looked up): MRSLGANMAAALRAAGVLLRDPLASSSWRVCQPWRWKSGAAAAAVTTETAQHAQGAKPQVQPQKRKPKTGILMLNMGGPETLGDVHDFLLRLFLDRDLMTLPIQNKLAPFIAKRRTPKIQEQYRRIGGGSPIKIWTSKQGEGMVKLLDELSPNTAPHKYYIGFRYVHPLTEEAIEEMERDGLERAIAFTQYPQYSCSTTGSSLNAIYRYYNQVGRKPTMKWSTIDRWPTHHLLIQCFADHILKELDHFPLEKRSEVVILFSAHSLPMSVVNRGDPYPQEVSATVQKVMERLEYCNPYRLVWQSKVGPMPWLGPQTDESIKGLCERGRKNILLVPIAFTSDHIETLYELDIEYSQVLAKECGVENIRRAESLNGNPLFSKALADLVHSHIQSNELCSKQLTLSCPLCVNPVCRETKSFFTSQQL
Calls only; 0 = inactive; + = active, no number.

SMILES	FECH block
CNC(=O)[C@@H]1C[C@@H](N)CN1Cc1ccc(S(C)(=O)=O)cc1	0
CCc1cc(CN(C)C(=O)CN2C(=O)c3ccccc3C2=O)on1	+
COc1ccc(Cl)cc1NCc1cc(=O)n2[nH]c(NCc3ccccc3)nc2n1	0
Cc1ccccc1-c1nc2nc(CNc3ccc(Br)cc3)cc(=O)n2[nH]1	+
CCc1nnsc1C(=O)N1CCCC2(C1)C(=O)N(C)c1ccccc12 (stereo unspecified)	0
O=C(NCCN1CCCCCC1)c1cccn1-c1nnc(N2CCCCC2)s1	0
CCn1cc(C(=O)NCC2CCN(Cc3ccccc3F)C2)cn1 (stereo unspecified)	0
COC(=O)c1cc2n(n1)CCN(c1ccnc(SC)n1)C2	0
CC(C)CC1(CO)CCCN(C(=O)CCC(=O)NC2CCCC2)C1 (stereo unspecified)	0
COc1cccc(OCC(=O)Nc2cc(N3CCCS3(=O)=O)ccc2C)c1	0
CN(Cc1ccccc1)c1ncc(NS(=O)(=O)c2ccccc2Cl)cc1C(=O)O	0
CCCn1cnnc1C(C)NC(=O)c1cc(C)nc2ccc(C)cc12 (stereo unspecified)	0
c1cncc(OCc2nc(C3CC3)nn2-c2ccc3c(c2)OCCO3)c1	0
CN(C)CCNc1cc(-c2ccsc2)c2cc[nH]c2n1	0
Cc1nc2c(c(N3CCc4c(Cl)cccc4C3)n1)CCNCC2	0
COc1ccc(S(=O)(=O)NCCn2c(-c3ccccc3)nc3cccnc32)cc1OC	+
CC(NC1CCCC1)c1nc(-c2ccncc2)no1 (stereo unspecified)	0
CCCc1cc(=O)n2[nH]c(CNc3cccc(Cl)c3C)nc2n1	+
CC(C)Cc1ccc(S(=O)(=O)NCc2nc3cccnc3n2C2CCCC2)cc1	0
COc1ccc(Nc2nc(NCC3CCCO3)nc3c2cnn3-c2ccccc2)cc1 (stereo unspecified)	0
O=C(CN1c2ccc(F)cc2-c2ccccc2S1(=O)=O)NCCN1CCOCC1	0
CCCn1cnc2nc(CSc3ccccc3NC(=O)c3ccccc3)cc(=O)n21	0
CCc1cc(CN(C)C2CCN(C(=O)c3ccccn3)CC2)on1	0
COc1ccc(NC(=O)CN2CCN(Cc3ccccc3C)S2(=O)=O)cc1	0
COc1ccc(NC(=O)CN2CCN(Cc3ccccc3F)S2(=O)=O)cc1OC	0
SMILES	FECH block
Cc1c(Cl)cccc1NCc1cc(=O)n2[nH]c(-c3ccc(C(C)(C)C)cc3)nc2n1	0
Cc1cccc(CN2CC=C(C(=O)Nc3cccc(Cl)c3)CC2)c1	0
COc1ccc(Cl)cc1NCc1cc(=O)n2[nH]c(NCc3ccc(F)cc3)nc2n1	0
CN(C)S(=O)(=O)N1CCC(Oc2ccc(-n3cnnn3)cc2)CC1	0
Cc1ccc(-n2ncc3c(-n4nc(C)cc4NC(=O)c4ccccc4Cl)ncnc32)c(C)c1	0
COc1ccccc1-c1nc(Cn2c(=O)c3cnc(-c4ccc(C)cc4)nc3n(C)c2=O)c(C)o1	+
CCc1cc(CN(C)C(CC)C(=O)Nc2ccccc2)on1 (stereo unspecified)	0
CC(C)(C)c1ccc(-c2nc3nc(CNc4ccccc4)cc(=O)n3[nH]2)cc1	+
Cc1ccc(O)c(CN(Cc2ccncc2)Cc2ccc(F)cc2)n1	0
CC(C)(C)c1ccc(-c2nc3nc(CN4CCCCC4)cc(=O)n3[nH]2)cc1	0
CN1CCN(Cc2cc(=O)n3[nH]c(-c4ccc(C(C)(C)C)cc4)nc3n2)CC1	0
Cc1ccc(Cl)cc1NCc1cc(=O)n2[nH]c(NCc3ccccc3)nc2n1	+
Cc1ccc(N(Cc2nc3nc(C)cc(C)n3n2)C(=O)Cc2ccc(Cl)cc2)cc1	+
CC(CCc1ccccc1)NC(=O)CN1c2ccc(F)cc2-c2ccccc2S1(=O)=O (stereo unspecified)	+
CCCC(=O)N(Cc1nc2nc(C)cc(C)n2n1)c1cccc(Cl)c1	0
CCOc1ccc(S(=O)(=O)NCCn2c(C(F)(F)F)nc3cccnc32)cc1	+
CNc1ncc(CN(C)S(=O)(=O)NCc2ccccc2)cn1	0
Cc1cccc(C)c1NC(=O)CN1CCCN(Cc2ccccc2)S1(=O)=O	0
CCCC(=O)Nc1cc(C)nn1-c1ncnc2c1cnn2-c1cccc(Cl)c1	0
COC(=O)c1cc2ccsc2n1CC(=O)Nc1c(C)cccc1C	0
CC(C)c1cc(N2CCCCCC2)n2nc(-c3cccnc3)nc2n1	0
Cn1cccc1-c1cc(C(=O)N2CCc3nc[nH]c3C2)[nH]n1	0
O=C(Nc1ccccc1Cl)N1CCC(n2cnc3cccnc32)CC1	0
COc1cc(N2CCC3(CC2)CNC(=O)C3)ncn1	0
CN(CC1CC(=O)N(C(C)(C)C)C1)C(=O)CSc1nnc(N)s1 (stereo unspecified)	0
Cc1ccc(NC(=O)CN2CCN(Cc3cccc(C)c3)S2(=O)=O)cc1	+
Cc1cc(C)n2nc(CN(C(=O)c3ccccc3)c3ccc(Cl)cc3)nc2n1	0
CCS(=O)(=O)Nc1nc2n(n1)C(c1ccc(Cl)cc1)C=C(c1ccc(Br)cc1)N2 (stereo unspecified)	0
COc1ccc(NC(=O)CN2CCN(Cc3ccccc3C)S2(=O)=O)cc1OC	+
